Assay [1] is described as follows: inhibitors of TNFa-induced NFkB p65 translocation, primary screen, imaging, HUVEC, MLSMR starter and 10KST1 sets (AID 438;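 active means inhibition above 20% together with a positive visual image hit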;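 further: compound added about 3h40 before a 20 min TNFalpha stimulation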;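 on inhibition: signal is the nuclear over cytoplasmic p65 intensity ratio per well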). Conditions: HUVEC TNFa-induced p65 nuclear translocation; cell count: measured here: nuclei count (cytotoxicity indicator), at 2.08 µM; inhibition: at 2 µM, stronger effect = higher value, 0% TNFa-plus-vehicle, 100% no-TNFa wells.
The nature of assay [2]: inhibitors of mutant huntingtin aggregation, primary screen, imaging, exon1htt(103Q)mCFP cells, high-content imaging (AID 483;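 active means visual image review flags a hit and inhibition of aggregation exceeds 20%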;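 further: compound exposure lasted 3 days before fixation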;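 on nuclei count: percent of the per-plate median nuclei count of sample wells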). Conditions: exon1htt(103Q)mCFP cell line, aggregate imaging, at 2 µM; inhibition of aggregation: stronger effect = higher value; nuclei count: measured here: cell count, toxicity.
The nature of assay [3]: inhibitors of E-selectin induction by TNFa, primary screen, imaging, HUVEC, immunofluorescence, MLSMR starter and 10KST1 sets (AID 487;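 active means visually confirmed hit in the image check and inhibition above 20%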;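 on inhibition: signal is fraction of cell area covered by stained E-selectin grains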;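 on nuclei count: 100% = median nuclei count of all wells on the same plate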). The note with it: HUVEC TNFalpha-induced E-selectin immunofluorescence imaging, at 2 µM; inhibition: stronger effect = higher value; nuclei count: measured here: cell number, toxicity.
Assay [4] deals with Voltage-gated potassium channel subunit beta-2 (Rattus norvegicus) (UniProt P62483). As to the kind of experiment: KvBeta enzyme negative modulators, primary screen, biochemical, NADPH fluorescence (AID 622;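 active means fluorescence slope higher than the sample average by over 3 SD, cut at about -0.22 in these data, passing the limit was not always enough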;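 further: slope of raw intensity against log time taken from 70 to 1610 s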). Conditions: recombinant KvBeta, 4-cyanobenzaldehyde reduction, at 10 µM, stronger effect = higher value.
Sequence of Voltage-gated potassium channel subunit beta-2 (Rattus norvegicus) (P62483 whole entry, looked up): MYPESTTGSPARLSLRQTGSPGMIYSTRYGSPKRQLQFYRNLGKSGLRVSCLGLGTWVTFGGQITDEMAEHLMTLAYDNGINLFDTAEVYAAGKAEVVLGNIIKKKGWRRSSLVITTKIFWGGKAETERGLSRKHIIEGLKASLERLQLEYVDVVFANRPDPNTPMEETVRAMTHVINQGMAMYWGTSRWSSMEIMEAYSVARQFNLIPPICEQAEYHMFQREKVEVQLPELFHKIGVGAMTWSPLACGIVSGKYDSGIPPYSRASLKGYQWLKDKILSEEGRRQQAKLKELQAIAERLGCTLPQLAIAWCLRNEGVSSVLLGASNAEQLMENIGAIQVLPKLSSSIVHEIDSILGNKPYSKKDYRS
The target is the same in assay [5]. As to the kind of experiment: KvBeta positive modulators, primary screen, biochemical, NADPH fluorescence (AID 623;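 active means NADPH fluorescence slope more negative than the mean of all samples by about 3 SD, 99.7% confidence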;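 further: fluorescence intensity change per second fitted from 20 to 320 s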). Conditions: Recombinant KvBeta, NADPH fluorescence decrease slope, 10 min; at 10 µM; stronger effect = lower value.
Assay [6] concerns the target Alpha-2C adrenergic receptor (Homo sapiens) (UniProt P18825). In words: modulators of alpha2C/GIRK thallium flux, primary screen, cell-based, HEK293 alpha2C/GIRK1/2 (AID 624;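 active means fluorescence slope after compound addition differing from the mean of all screened samples at 99.7% confidence, in either direction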;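 further: slope of fluorescence ratio to pre-addition baseline per second over 15 to 24 s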). Conditions: thallium flux BTC fluorescence, at 10 µM, actives lie on both sides.
Assay [7] is described as follows: inhibitors of Sendai virus-induced IRF3 signaling, primary screen, TLR/RLR signaling modifier project, cell-based, Sendai virus stimulus, luciferase, 10K MLSCN set (AID 602276;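 active means inhibition at or above 50% at 10 µM; inactive means inhibition below 50%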;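 further: firefly luciferase from ISG56 promoter only with Renilla not read in this screen; 0% = Sendai virus plus DMSO and 100% = medium plus DMSO without virus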). Conditions: HEK293 RL24 IRF3 luciferase reporter, at 10 µM, stronger effect = higher value. For orientation: A reporter such as luciferase makes a cellular process visible.
Assay [8] in a line: inhibitors of poly I:C-induced TLR3 signaling, primary screen, cell-based, poly I:C stimulus, luciferase, 10K MLSCN set (AID 602277). Conditions: HEK293-TLR3 RL24 IRF3 luciferase reporter, at 10 µM, stronger effect = higher value.

Structures are written as SMILES. The source made the active and inactive calls.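 How the source made its calls, unless noted: active means inhibition of the reporter signal at or above 50%; inactive means inhibition below 50%.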

As a reminder, the inhibition is the drop in the measured response relative to a control, in per cent.

Sequence of Alpha-2C adrenergic receptor (Homo sapiens) (P18825 whole entry, looked up): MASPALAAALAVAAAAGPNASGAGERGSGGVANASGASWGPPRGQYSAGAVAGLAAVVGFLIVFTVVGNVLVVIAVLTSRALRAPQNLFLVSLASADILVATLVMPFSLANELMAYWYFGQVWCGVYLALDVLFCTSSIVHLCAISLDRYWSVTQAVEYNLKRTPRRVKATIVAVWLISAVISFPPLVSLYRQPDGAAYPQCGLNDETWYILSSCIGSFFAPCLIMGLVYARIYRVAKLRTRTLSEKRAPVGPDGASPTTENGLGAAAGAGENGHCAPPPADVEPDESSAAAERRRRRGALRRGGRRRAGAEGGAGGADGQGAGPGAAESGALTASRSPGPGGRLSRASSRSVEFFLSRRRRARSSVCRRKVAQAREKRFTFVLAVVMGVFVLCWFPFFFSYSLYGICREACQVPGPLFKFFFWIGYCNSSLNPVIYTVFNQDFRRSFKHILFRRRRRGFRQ

As for `O=C(c1ncn[nH]1)N1CCN(c2nc(-c3ccccc3)cs2)CC1`, the cell count in assay [1] amounted to 397. Moreover, the inhibition in assay [1] was 2.5% (inactive); in assay [3], 22.4% (inactive); in assay [7] it was -1.81% (inactive); in assay [8], -36.8% (inactive). For the same compound, the inhibition of aggregation in assay [2] is 2.5% (inactive). Moreover, the nuclei count in assay [2] stood at 68.1%; in assay [3], 111%. Moreover, in assay [4], the fluorescence slope was -0.387 (inactive). Further, the NADPH fluorescence slope in assay [5] was -4.6e-06 (inactive). In assay [6], the slope is 0.00549 (inactive).

For `O=C(NCc1nnc(SCC(=O)N2CCC(Cc3ccccc3)CC2)o1)c1ccccc1F`, the cell count in assay [1] is 574. The inhibition in assay [1] was -0.4% (inactive); in assay [3] it was 5.1% (inactive); in assay [7] it was -4.5% (inactive); in assay [8] it was 8.45% (inactive). Further, the inhibition of aggregation in assay [2] is 4.4% (inactive). Further, the figures for the nuclei count in assay [2] and in assay [3] were 112% and 110%, respectively. For the same compound, the fluorescence slope in assay [4] was -0.549 (inactive). The NADPH fluorescence slope in assay [5] is -5.6e-05 (inactive). Further, the slope in assay [6] is 0.00657 (inactive).

`O=C(Nc1ccc2c(c1)OCO2)OCc1ccccc1`: the cell count in assay [1] came to 449. Also, the inhibition in assay [1] was 1.6% (inactive); in assay [3], 8.4% (inactive); in assay [7], -47.7% (inactive); in assay [8] it was -107% (inactive). Further, in assay [2], the inhibition of aggregation is -6% (inactive). Besides, the nuclei count in assay [2] and in assay [3] was 101% throughout. Also, in assay [4], the fluorescence slope is -0.439 (inactive). In assay [5], the NADPH fluorescence slope is -5.5e-05 (inactive). Further, the slope in assay [6] is 0.0049 (inactive).

Turning to `CC1(C)CNC(=O)CC(C)(C)N1O`, the cell count in assay [1] was found to be 379. The inhibition is 4% (inactive) in assay [1], -66.8% (inactive) in assay [3], -4.83% (inactive) in assay [7] and 19.7% (inactive) in assay [8]. The inhibition of aggregation in assay [2] is 7.9% (inactive). Further, the results for the nuclei count in assay [2] and in assay [3] were 89.4% and 110%, respectively. In addition, the fluorescence slope in assay [4] was -0.497 (inactive). Besides, the NADPH fluorescence slope in assay [5] was -6.2e-06 (inactive). Besides, the slope in assay [6] is 0.00315 (inactive).

Regarding `CC(=O)Nc1ccc(S(=O)(=O)NCC2CCC(C(=O)NCCCN3CCCC3=O)CC2)cc1` (centres undefined), the cell count in assay [1] turned out to be 318. Moreover, the inhibition is -0.8% (inactive) in assay [1], -15.4% (inactive) in assay [3], 20.7% (inactive) in assay [7] and 19.4% (inactive) in assay [8]. In addition, the inhibition of aggregation in assay [2] was 5.9% (inactive). For the same compound, the nuclei count is 112% in assay [2] and 106% in assay [3]. Moreover, in assay [4], the fluorescence slope was -0.484 (inactive). In addition, in assay [5], the NADPH fluorescence slope is -3.3e-05 (inactive). Besides, in assay [6], the slope was 0.00457 (inactive).

In the case of `O=C(c1ccco1)N(Cc1cc2ccccc2[nH]c1=O)C1CCCCC1`, in assay [1], the cell count was determined as 312. In addition, the inhibition in assay [1] is 4.8% (inactive); in assay [3] it was -42.1% (inactive); in assay [7] it was -3.39% (inactive); in assay [8], 6.38% (inactive). Also, the inhibition of aggregation in assay [2] was -13.6% (inactive). The nuclei count in assay [2] is 114%; in assay [3], 115%. Moreover, the fluorescence slope in assay [4] is -0.617 (inactive). Also, the NADPH fluorescence slope in assay [5] was 2e-05 (inactive). Further, in assay [6], the slope is 0.00525 (inactive).

Turning to `CSc1ccccc1N=CC1=C(O)CC(C)(C)CC1=O`, in assay [1], the cell count was found to be 483. Besides, the inhibition in assay [1] was 7.1% (inactive); in assay [3], -4.9% (inactive); in assay [7], 5.59% (inactive); in assay [8], 17.7% (inactive). For the same compound, the inhibition of aggregation in assay [2] is 2.4% (inactive). For the same compound, the nuclei count in assay [2] stood at 104%; in assay [3], 119%. The fluorescence slope in assay [4] was -0.461 (inactive). The NADPH fluorescence slope in assay [5] was -0.000148 (inactive). For the same compound, the slope in assay [6] was 0.00576 (inactive).

`COc1ccc(S(=O)(=O)N2CN(Cc3ccco3)c3nc4ccccc4nc32)cc1`: the cell count in assay [1] was 600. The inhibition in assay [1] is -3.6% (inactive); in assay [3], -118% (inactive); in assay [7] it was 10.9% (inactive); in assay [8], 20% (inactive). Further, the inhibition of aggregation in assay [2] is -1.4% (inactive). The figures for the nuclei count in assay [2] and in assay [3] were 82.9% and 134%, respectively. The fluorescence slope in assay [4] was -0.605 (inactive). Further, the NADPH fluorescence slope in assay [5] is -1.5e-05 (inactive). Also, the slope in assay [6] was 0.00619 (inactive).

Consider `COc1ccc(C(CNC(=O)c2cc(C)oc2C)N2CCOCC2)cc1` (centres undefined), for which, in assay [1], the cell count came to 711. Besides, the inhibition in assay [1] was -0.8% (inactive); in assay [3], -140% (inactive); in assay [7], 11.1% (inactive); in assay [8], 15.8% (inactive). Further, the inhibition of aggregation in assay [2] is -5.3% (inactive). Also, the nuclei count in assay [2] came out at 103%; in assay [3], 145%. The fluorescence slope in assay [4] is -0.609 (inactive). Also, the NADPH fluorescence slope in assay [5] was -9.2e-06 (inactive). The slope in assay [6] is 0.00615 (inactive).

As to `O=C(COc1ccccc1)N1CCN(c2ncnc3c2cnn3-c2ccccc2)CC1`, the cell count in assay [1] came to 476. The inhibition is 1% (inactive) in assay [1], -4.4% (inactive) in assay [3], 14.5% (inactive) in assay [7] and -0.433% (inactive) in assay [8]. Also, the inhibition of aggregation in assay [2] is 1.3% (inactive). Moreover, the nuclei count was 108% in assay [2] and 119% in assay [3]. Further, in assay [4], the fluorescence slope was -0.623 (inactive). The NADPH fluorescence slope in assay [5] was -4e-05 (inactive). For the same compound, in assay [6], the slope is 0.00515 (inactive).

In the case of `Cc1cccc(NC(=O)CSc2nnc(-c3cc(C)n(-c4ccccc4)c3C)o2)c1C`, in assay [1], the cell count amounted to 590. Moreover, the inhibition in assay [1] was -16.6% (inactive); in assay [3], -27.3% (inactive); in assay [7], 5.08% (inactive); in assay [8], 52.9% (active). Also, in assay [2], the inhibition of aggregation was -14.8% (inactive). The values for the nuclei count in assay [2] and in assay [3] were 48% and 111%, respectively. Besides, in assay [4], the fluorescence slope was -0.6 (inactive). In assay [5], the NADPH fluorescence slope was -1.4e-05 (inactive). Moreover, in assay [6], the slope was 0.00877 (inactive).

With `CCOC(=O)c1sc(Nc2nc3c(OC)cccc3s2)nc1C`, in assay [1], the cell count was determined as 435. For the same compound, the inhibition in assay [1] was 2.2% (inactive); in assay [3], -20.5% (inactive); in assay [7], -1.57% (inactive); in assay [8], -60.9% (inactive). In addition, the inhibition of aggregation in assay [2] is -20.1% (inactive). Moreover, the nuclei count in assay [2] was 106%; in assay [3] it was 101%. Moreover, in assay [4], the fluorescence slope was -0.351 (inactive). For the same compound, in assay [5], the NADPH fluorescence slope was 2.5e-05 (inactive). Also, the slope in assay [6] was 0.00775 (inactive).

As for `CCOc1ccccc1C(=O)NCc1ccc2c(c1)OCO2`, the cell count in assay [1] came to 414. The inhibition in assay [1] is 1.1% (inactive); in assay [3], -18.7% (inactive); in assay [7], 10.4% (inactive); in assay [8] it was -6.17% (inactive). In assay [2], the inhibition of aggregation is -12.2% (inactive). Besides, the nuclei count in assay [2] was 98.8%; in assay [3], 94.7%. Further, in assay [4], the fluorescence slope is -0.388 (inactive). Besides, in assay [5], the NADPH fluorescence slope is -3.6e-05 (inactive). For the same compound, the slope in assay [6] was 0.00485 (inactive).

`Cc1nnc2c3ccccc3c(-c3ccccc3)nn12`: the cell count in assay [1] was 481. Also, the inhibition in assay [1] is -4.4% (inactive); in assay [3] it was -3.3% (inactive); in assay [7], 68% (active); in assay [8], 61.1% (active). The inhibition of aggregation in assay [2] was -5.8% (inactive). Further, the nuclei count came to 92.4% in assay [2] and 108% in assay [3]. Moreover, the fluorescence slope in assay [4] was -0.301 (inactive). In addition, in assay [5], the NADPH fluorescence slope was -4.7e-05 (inactive). The slope in assay [6] was 0.00584 (inactive).

These data come from PubChem BioAssay.
